Among the data in PubChem BioAssay AID2202239 (National Center for Advancing Translational Sciences (NCATS), 2025) are Potency values, retold here.

Structures are written as SMILES. Activity calls are given as the source filed them. The call rests on the fitted dose curve; in most records, active means well fitted inhibition curve with a large enough effect; inactive means flat fitted curve, though single readings scatter. Square brackets hold non-standard residues; d marks the D form. Peptide text beside a SMILES is read from it. * marks the point of attachment. Dolaproine = CO[C@@H]([C@@H]1CCCN1)[C@@H](C)C(=O)O; Dil = CC[C@H](C)[C@H](NC)[C@@H](CC(=O)O)OC; NMe2Val = CC(C)[C@@H](C(=O)*)N(C)C; X1 = C[C@@H](N*)[C@@H](O)c1ccccc1; NMeV = CN[C@H](C(=O)O)C(C)C

The assay in a line: Identification of antibody-drug conjugate (ADC) payloads which are substrates of ATP-binding cassette drug efflux transporters: ABCB1-HeLa-KB-8-5-11 cell line with tariquidar. Particulars: KB-8-5-11 (P-gp) + tariquidar, viability, CellTiter-Glo, 48 h. An excerpt: Antibody-drug conjugates (ADCs) feature an antibody recognizing a specific protein joined to a potent toxic payload. Numerous antibody-drug conjugates have received FDA approval; however, clinical resistance arises. Resistance mechanisms include decreased expression or mutation of the antibody target, impaired payload release, or increased expression of ATP-binding cassette (ABC) efflux transporters associated with multidrug resistance. We therefore sought to characterize the interaction of ABC multidrug transporters with ADC payloads. We performed a high-throughput screen with 27 common ADC payloads using cells lines expressing ABC transporters P-glycoprotein (P-gp, encoded by ABCB1) or ABCG2 (encoded by ABCG2). Confirmatory assays were also performed using cells transfected to express P-gp, ABCG2, or MRP1 (encoded by ABCC1). Several commonly used ADC payloads were substrates of P-gp, including calicheamicin gamma1, monomethyl auristatin E, DM1, and DM4. All the pyrrolobenzodiazepines tested - SJG136, SGD-1882, SG2057, and SG3199 - were substrates of P-gp, ABCG2, and MRP1. […] These findings highlight the risk of transporter-mediated resistance with certain ADC payloads and underscore the importance of selecting payloads that evade ABC transporter recognition in future ADC development.
HEK-293 cells were transfected with empty vector (pcDNA) or vector containing the human ABCB1 (MDR-19), ABCG2 (R-5), or ABCC1 gene (MRP1) and were maintained in EMEM with 2 mg/mL G418 added to maintain transporter expression. The HeLa derivative KB-3-1 and the P-gp overexpressing KB-8-5-11 subline were maintained in DMEM; KB-8-5-11 additionally received 100 ng/mL colchicine. H460 parental cells were obtained from the Division of Cancer Treatment and Diagnosis Tumor Repository, National Cancer Institute at Frederick, MD and were cultured in RPMI. The ABCG2 expressing subline H460 MX20 was generated by selecting H460 cells in 20 nM mitoxantrone. Media in all cases was supplemented with 10% FBS and 1% penicillin-streptomycin. We explored 27 common ADC payloads, in two orthogonal, paired cell line sets-a drug selected and transfected set for each transporter--to identify substrates of the ABC transporters P-gp and ABCG2. Compounds were sourced from Levena Biopharma (San Diego, CA), Selleck Chem (Houston, TX), ChemieTek (Indianapolis, IN), or Microsource Discovery Systems (Gaylordsville, CT). Screening was performed as previously described. Briefly, cells were plated at a density of 500 cells/well in 1536 well plates with compounds added using a 1536-head pin tool (Kalypsys, San Diego CA). Cells were incubated with cytotoxic drugs and processed with CellTiter Glo reagent (Promega, Madison, WI) to determine viability after 48 hours. P-gp substrates were identified by comparing compound activity between paired sets of low-expressing (sensitive) and over-expressing (resistant) cell lines.
For orientation: Cellular ATP, detected with luciferase, serves as a proxy for viable cell number.
Consider `CC[C@@]1(O)C(=O)OCc2c1cc1n(c2=O)Cc2cc3ccccc3nc2-1`, for which the Potency was 375 nM (active).

For the compound `CC[C@H](C)[C@@H]([C@@H](CC(=O)N1CCC[C@H]1[C@H](OC)[C@@H](C)C(=O)N[C@@H](Cc1ccccc1)C(=O)O)OC)N(C)C(=O)[C@@H](NC(=O)[C@H](C(C)C)N(C)C)C(C)C` (NMe2Val-V[Dil][Dolaproine]F-OH), the Potency was 18.8 nM (active).

As for `COc1cccc2c1C(=O)c1c(O)c3c(c(O)c1C2=O)C[C@@](O)(C(=O)CO)CC3OC1CC(N2CCOC(OC)C2)C(O)C(C)O1` (some centres not stated), the Potency was 10.6 nM (active).

Consider `CC[C@H](C)[C@@H]1NC(=O)CNC(=O)[C@H]2Cc3c([nH]c4cc(O)ccc34)S(=O)C[C@H](NC(=O)CNC1=O)C(=O)N[C@@H](CC(N)=O)C(=O)N1C[C@H](O)C[C@H]1C(=O)N[C@@H]([C@@H](C)[C@@H](O)CO)C(=O)N2` (some centres not stated), for which the Potency was 4200 nM (active).

For the compound `COc1cc2cc(c1Cl)N(C)C(=O)C[C@H](OC(=O)C(C)C)[C@]1(C)O[C@H]1[C@H](C)[C@@H]1C[C@@](O)(NC(=O)O1)[C@H](OC)C=CC=C(C)C2`, the Potency is 0.1 nM (active).

As to `CC[C@H](C)[C@@H]([C@@H](CC(=O)N1CCC[C@H]1[C@H](OC)[C@@H](C)C(=O)N[C@H](C)[C@@H](O)c1ccccc1)OC)N(C)C(=O)[C@@H](NC(=O)[C@H](C(C)C)N(C)C)C(C)C`, the Potency is 0.2 nM (active).

Turning to `CC[C@H](C)[C@@H]([C@@H](CC(=O)N1CCC[C@H]1[C@H](OC)[C@@H](C)C(=O)N[C@H](C)[C@@H](O)c1ccccc1)OC)N(C)C(=O)[C@@H](NC(=O)[C@@H](NC)C(C)C)C(C)C` (H-[NMeV]V[Dil][Dolaproine]-X1), the Potency was 0.2 nM (active).
